KB-3-1 tox = qHTS assay for MDR1-selective chemotherapeutics: Primary screen using the parental adenocarcinoma cell KB-3-1 | KB-3-1 viability, CellTiter-Glo ATP luminescence, 72 h | Potency, µM (top dose mostly 46.1 µM), actives largely listed as cytotoxic | 400,000 compounds, 1.4% hits; also: nearly all actives have a fitted effect of over 60% in size
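Cytotoxicity measured as CellTiter-Glo luminescence after 72 h at 37 C. Compound titrations were pinned onto drug-naive KB-3-1 parental adenocarcinoma cells grown in DMEM with 10% FBS, and normalized data fitted to concentration-response curves.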
KB-V1 MDR tox = qHTS assay for MDR1-selective chemotherapeutics: Primary screen using the drug-selected MDR subline cells KB-V1; AID 1347076, 2019; Potency, µM (doses to about 46.1 µM), usual class: cytotoxic; 400,000 compounds, 3.4% hits; KB-V1 MDR cells viability, CellTiter-Glo, 72 h; also: nearly all actives have a fitted effect of over 60% in size
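Readout: CellTiter-Glo luminescence, 10 min after addition. Cells: KB-V1 MDR subline, 72 h at 37 degrees C with compound. Analysis: corrected, normalized data fitted to concentration-effect curves.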
HT1080-NT tox = qHTS for induction of synthetic lethality in tumor cells producing 2HG: qHTS for the HT-1080-NT fibrosarcoma cell line; AID 686970, 2013; 360,000 compounds, 1.6% hits; Potency, µM (titrated, usually from 46.1 µM), for the others: at the highest dose activity, negative = less viability, hits mostly cytotoxic; HT-1080-NT fibrosarcoma viability, CellTiter-Glo ATP luminescence, 48 h;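 also: NT is the 2HG producing partner of a matched IDH1 knockdown line; 0% = DMSO-treated cells and -100% = media-only wells without cells; nearly all actives have a fitted effect of over 55% in size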
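Fibrosarcoma NT cells, 750 per well in 5% FBS RPMI, were exposed to compound for 48 hours. Viability: CellTiter-Glo luminescence.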
TDP1 cell noCPT = qHTS for Inhibitors of human tyrosyl-DNA phosphodiesterase 1 (TDP1): qHTS in cells in absence of CPT. DT40 Tdp1-/- hTDP1 cells, no CPT, ATP luminescence, 48 h. 420,000 compounds, 15% hits. AID 686978, 2013. Potency, µM (titrated, usually from 46.2 µM), for inactives: top-dose activity change, negative = growth inhibition, usual class: inhibitors; also: nearly all actives have a fitted effect of over 55% in size
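Readout: luminescence from CellTiter-Glo after 30 min in the dark at RT. Cells: DT40 Tdp1-/- with stable hTDP1, 400/well. Exposure: compounds alone, ≥48 hr, 37 °C.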
HT1080 IDH1KD tx = qHTS for induction of synthetic lethality in tumor cells producing 2HG: qHTS for the HT-1080-IDH1KD cell line | HT-1080 IDH1 knockdown viability, ATP luminescence, 48 h | Potency, µM (titrated, usually from 46.1 µM), for the others: top-dose activity, negative = toxicity, most hits filed as cytotoxic | 360,000 compounds, 2% hits | AID 686971, 2013;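 also: 0% = DMSO wells and -100% = cell-free medium wells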
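Viability of IDH1-knockdown HT-1080 fibrosarcoma cells was assessed by CellTiter-Glo after 48 h at 37 °C with titrated compound; concentration-effect curves were classified by fit quality and response size.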
DT40 TDP1 CPT = qHTS for Inhibitors of human tyrosyl-DNA phosphodiesterase 1 (TDP1): qHTS in cells in presence of CPT | chicken DT40 Tdp1-/-;hTDP1 cells + 20 nM CPT, ATP luminescence, 48 h | Potency, µM (series often up to 46.2 µM), for the others: at the highest dose activity change, negative = growth inhibition, actives largely listed as inhibitors | 420,000 compounds, 12% hits; also: nearly all actives have a fitted effect of over 55% in size
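Chicken DT40 Tdp1-/- cells complemented with human TDP1, 400 cells/well, exposed to compounds plus 20 nM camptothecin for at least 48 h at 37 C; viability read as ATP content by CellTiter-Glo luminescence.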
Active calls of the source: *; i = inactive; u = inconclusive; x = no result given; [ ] = another dose, or the depositor's remark. Hits are enriched below; roughly 19% of the tested compounds scored in any of these assays. Calls follow the shape of the dose curve; as a rule, active = well fitted curve in the direction sought with a large enough effect; inconclusive = small, poorly fitted or top-dose-only effect, or another doubt; inactive = no such curve, though single readings can be large; an effect the other way counts as inactive or inconclusive. Unless noted, % is scaled to controls: 0 for no effect and ±100 for the full control effect; potency is read from the fitted curve at half-maximal effect.

SMILES	KB-3-1 tox	KB-V1 MDR tox	HT1080-NT tox	TDP1 cell noCPT	HT1080 IDH1KD tx	DT40 TDP1 CPT
CN(CCC#N)C(=O)COC(=O)c1cc(Cl)cc(Cl)c1N	i	i	1%	-2%	0%	-19%
CCOC(=O)N1CCC(NC(=O)CS(=O)Cc2nc(-c3ccc(Cl)cc3)oc2C)CC1 (stereo unspecified)	i	i	18µM*	15µM*	u	u
CCCCCCCCCC(=O)NNC(=O)c1c(O)c2ccccc2n(CCC)c1=O	i	i	16%	u	21%	u
Cc1ccccc1NC(=S)N1CCN(c2ccccc2)CC1	i	u	2%	2%	6%	-16%
CCc1ccccc1NC1=NCC(=O)N1C1CCCC1	i	i	1%	u	6%	23µM*
CCC(CC)C(=O)c1c[nH]c(C(=O)NCc2ccccc2OC)c1	i	i	-5%	u	-8%	21µM*
Cc1cccc(-c2cc3nc(C)cc(NCCCN(C)C)n3n2)c1	i	i	u	u	u	u
O=[N+]([O-])c1ccc(N2CCN(c3ccccc3Cl)CC2)cn1	5.2µM*	u	1%	21µM*	-4%	18µM*
O=C(CCc1ccc(O)cc1)NN=Cc1ccc2c(c1)OCO2	u	i	u	u	5.8µM*	1%
Cc1ccc2c(=O)c(C(=O)c3cccc(Cl)c3)cn(CC(=O)Nc3ccc4c(c3)OCCO4)c2n1	i	i	x	u	x	u
COc1ccc(NC(=O)c2ccco2)cc1NC(=O)COc1cc(C)ccc1C(C)C	i	u	x	7.3µM*	x	8.2µM*
CCCN1C(=O)/C(=N\OCC(=O)NC23CC4CC(CC(C4)C2)C3)c2ccccc21	i	16µM*	-5%	16µM*	-1%	16µM*
COc1cc(=O)n2c(c1C(=O)NC(C)c1ccco1)CCN(C(=O)c1[nH]c(C)cc1C)CC2 (stereo unspecified)	x	x	x	0%	x	3%
COCCN(C(=O)c1ccccc1Oc1ccccc1)c1c(N)n(CC(C)C)c(=O)[nH]c1=O	i	i	-1%[9.24 µM]	-2%	-2%	-7%
O=c1c2ccccc2nc(/C=C/c2ccc(Cl)cc2)n1CCO	i	u	-5%	u	-24%	21µM*
CCCCN(CC)CCNC(=O)c1c(C)oc2ncnc(N3CCOCC3)c12	i	i	x	-5%	x	-7%
O=c1[nH]c2cc([N+](=O)[O-])ccc2c2ccccc12	i	u	-14%	-21%	u	-17%
Cc1cccc(C)c1NC(=O)Cn1c(=O)n(Cc2ccccc2)c(=O)c2c(C)c(C(=O)N(C)C)sc21	i	i	x	u	x	16µM*
CCN(CC(=O)NC1CC1)S(=O)(=O)c1ccc(OC)cc1	i	u	8%	12%	14%	2%
COc1ccc(OC)c(CNCc2c(C(=O)O)n(Cc3ccccc3)c3cc(OC)ccc23)c1	i	i	x	u	x	u
COc1ccc(NC(=O)CN2C(=O)COc3ccc(S(=O)(=O)N4CCCCC4)cc32)cc1Cl	x	x	x	15µM*	x	u
Cc1ccc(C)c(CN2C(=O)CSc3ccc(C(=O)N4CCCC4)cc32)c1	i	i	-3%	u	-5%	u
CC1CCCCC1NC(=O)CCCn1c(=S)[nH]c2ccccc2c1=O (stereo unspecified)	i	i	-6%	-21%	-23%	-18%
CCOC(=O)/C(=C\c1cccnc1)C(=O)c1cc(C(C)=O)c(Nc2ccccc2)s1	3.3µM*	6.5µM*	5.8µM*	1.8µM*	4.1µM*	2.1µM*
Cc1cc(C(=O)NC2CCCN(Cc3ccc(Cl)cc3)C2)n(C)n1 (stereo unspecified)	i	i	-7%	u	-10%	u
SMILES	KB-3-1 tox	KB-V1 MDR tox	HT1080-NT tox	TDP1 cell noCPT	HT1080 IDH1KD tx	DT40 TDP1 CPT
COC(=O)c1ccc(NC(=O)CCNS(=O)(=O)c2cccc3nsnc23)cc1	i	i	x	-2%	x	-6%
CC(=O)c1ccc(N2CCN(c3ncnc4c3cnn4-c3cc(Cl)ccc3C)CC2)cc1	u	i	x	5.8µM*	x	2.6µM*
Cc1cccc(CNC(=O)c2cnn(-c3nccc(-c4cccs4)n3)c2C2CC2)n1	x	x	x	-17%	x	5%
CCC(C)(C)C1CCc2[nH]nc(C(=O)NC3CCCC3)c2C1 (stereo unspecified)	i	i	3%	u	3%	16µM*
Cc1ccc(C(=O)Nc2ccccc2N2CCOCC2)cc1S(=O)(=O)N1CCOCC1	i	i	9%[9.24 µM]	-28%	0%	u
Cc1c(C(=O)NCc2ccc3c(c2)OCO3)oc2ccc(S(=O)(=O)N3CCC(C)CC3)cc12	i	i	-3%	15µM*	-25%	15µM*
CCc1ccc(NC(=O)CSc2ccc(-c3sc(C)nc3C)nn2)cc1	i	i	-18%	u	u	u
COc1ccccc1C1CCN(C(=O)c2ccc(C(C)(C)C)cc2)CC1	i	i	u	16µM*	u	u
CCOc1ccc(-c2cn3nc(CC(C)C)sc3n2)cc1	i	i	x	u	x	-18%
COc1ccc(-c2cc3nc(-c4ccccc4)cc(N4CCC(O)CC4)n3n2)cc1	i	u	18µM*	u	u	u
COCCNC(=S)N/N=C(\C)c1ccc(-n2ccnc2)cc1	i	u	u	3.5µM*	10µM*	4.5µM*
COc1ccc(Nc2nc(N)nc(CSC(=S)N3CCCCC3C)n2)cc1 (stereo unspecified)	i	u	u	18µM*	u	u
CC(C)(CO)[C@@H](O)C(=O)NCCC(=O)O	i	i	u	11%	19%	-4%
